High-throughput results: PubChem BioAssay, National Center for Advancing Translational Sciences (NCATS)
Compounds with a hit are over-represented: about 19% of the library has one in this group of screens.
DT40 TDP1 CPT: growth inhibition of DT40 Tdp1-/-;hTDP1 cells with camptothecin (screen for TDP1 inhibitors); chicken DT40 Tdp1-/-;hTDP1 cells + 20 nM CPT, ATP luminescence, 48 h; Potency, µM (highest dose often 46.2 µM), for the others: top-dose activity change, negative = growth inhibition, hits mostly inhibitors; hit rate 12% among 420,000; note: potency is the fitted concentration of half-maximal effect; % is set by controls: 0 for no effect and ±100 for the full control effect; nearly all actives have a fitted effect of over 55% in size
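Chicken DT40 Tdp1-/- cells stably complemented with human TDP1 were seeded at 400 cells/well in medium containing 20 nM camptothecin, exposed to pin-transferred compounds, and grown at 37 °C for at least 48 hr. Viability was read as ATP luminescence.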
TGFb SMAD3 inh: inhibitors of TGF-b signaling | HepG2 CAGA-GFP TGF-b/SMAD3 reporter, GFP fluorescence, 18 h; TGF-beta stimulated, 500 pg/mL final | Potency, µM (titrated, usually from 46.1 µM), without a hit: top-dose activity, negative = inhibition, hits mostly inhibitors | hit rate 1.2% among 410,000 | AID 588855; note: potency is the fitted concentration of half-maximal effect; % is set by controls: 0 for no effect and ±100 for the full control effect; nearly all actives have a fitted effect of over 65% in size
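HEPG2 CAGA-GFP, 1000 cells/well; 2 h settle, 37 C; cpd via pin tool; TGF-b 500 pg/mL final; 18 h, 37 C; GFP imaging ex488/em500-530; %Activity normalised to -TGF-b and +DMSO controls; CRC fit, curve class.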
S-ASM inh: inhibitors of human secretory acid sphingomyelinase | P17405 | hit rate 0.006% among 340,000 | Potency, µM (series often up to 57.5 µM), inactives show at the highest dose activity change, negative = inhibition, usual class: inhibitors | placental ASM, HMU-PC fluorogenic substrate, 60 min; note: potency is the fitted concentration of half-maximal effect
Target sequence (P17405 47-631 limits assumed): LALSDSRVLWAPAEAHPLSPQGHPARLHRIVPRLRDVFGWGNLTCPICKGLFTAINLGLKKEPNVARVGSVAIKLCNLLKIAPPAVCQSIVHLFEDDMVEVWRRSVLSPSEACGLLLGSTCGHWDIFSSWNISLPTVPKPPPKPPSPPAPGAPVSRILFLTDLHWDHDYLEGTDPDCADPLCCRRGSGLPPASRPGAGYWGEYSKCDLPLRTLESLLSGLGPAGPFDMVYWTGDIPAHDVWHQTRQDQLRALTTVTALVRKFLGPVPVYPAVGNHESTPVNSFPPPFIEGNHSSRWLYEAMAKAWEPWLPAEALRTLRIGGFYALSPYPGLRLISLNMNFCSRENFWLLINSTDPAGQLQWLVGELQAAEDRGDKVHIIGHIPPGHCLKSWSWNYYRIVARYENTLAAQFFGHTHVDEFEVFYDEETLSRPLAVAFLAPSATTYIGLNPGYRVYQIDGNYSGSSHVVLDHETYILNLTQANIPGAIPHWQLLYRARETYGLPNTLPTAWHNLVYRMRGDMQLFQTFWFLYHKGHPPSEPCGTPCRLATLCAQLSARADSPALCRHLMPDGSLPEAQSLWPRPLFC
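Steps: dispense placental human ASM, pin compound, wait 10 min at room temperature, add HMU-PC0 substrate at 9 uM final, incubate 60 min at 37 °C, add stop solution raising pH to 10, read fluorescence.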
DT40 TDP1 no CPT: qHTS for Inhibitors of human tyrosyl-DNA phosphodiesterase 1 (TDP1): qHTS in cells in absence of CPT | Potency, µM (series often up to 46.2 µM), inactives show top-dose activity change, negative = growth inhibition, most hits filed as inhibitors | hit rate 15% among 420,000 | DT40 Tdp1-/- hTDP1 cells, no CPT, ATP luminescence, 48 h | AID 686978, 2013; note: potency is the fitted concentration of half-maximal effect; % is set by controls: 0 for no effect and ±100 for the full control effect; nearly all actives have a fitted effect of over 55% in size
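No-CPT arm: Tdp1-/-;hTDP1 DT40 cells (400/well) plus compounds, incubated ≥48 hr at 37 °C. Readout CellTiter-Glo luminescence.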
IL1B secr inh: inhibitors of inflammasome signaling (IL-1 beta secretion); THP-1 LPS/ATP IL-1B secretion, AlphaLISA, 16 h; stronger effect = lower value; activity change, % at 57.5 µM; hit rate 4.7% among 360,000; in the data active = activity change below about -50%; inconclusive = mostly about -30% to -49%; note: % is set by controls: 0 for no effect and ±100 for the full control effect
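Secreted IL-1B measured by AlphaLISA bead assay after 16 h compound exposure of THP-1 cells; compounds (final up to 57.5 uM) added 1 h before LPS (250 ng/mL) and ATP (1.25 mM) stimulation; lower signal means less secretion.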
HepG2 tox: counter-screen for TGF-b inhibitors: cytotoxicity in HepG2 cells | HepG2 CAGA-GFP viability, ATP luminescence, 18 h | Potency, µM (titrated, usually from 46.1 µM), for the others: top-dose activity change, negative = cytotoxicity, hits mostly cytotoxic | hit rate 0.76% among 410,000; note: potency is the fitted concentration of half-maximal effect
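HepG2 CAGA-GFP cells (1000/well, DMEM with 1% FBS) received compound, then TGF-beta at 500 pg/mL final, and were incubated 18 hours at 37 degrees C. Viability was read by CellTiter-Glo luminescence. Media-only wells were set as complete cell-killing and DMSO as no toxicity.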
* hit, by the source's call; [ ] = dose if it differs, or a comment. Unless noted, calls come from the whole dose curve; as a rule, active = well fitted curve in the direction sought with a large enough effect; inconclusive = small, poorly fitted or top-dose-only effect, or another doubt; inactive = no such curve, though single readings can be large; an effect the other way counts as inactive or inconclusive.

CCn1c(SCc2ccc(C#N)cc2)nnc1-c1ccc(S(=O)(=O)N2CCCCC2)cc1 was read as DT40 TDP1 CPT 15µM*, TGFb SMAD3 inh 0%, S-ASM inh -1%, DT40 TDP1 no CPT inconclusive, IL1B secr inh -6 and HepG2 tox -46%.
For Cc1ccc(NC(=O)CSc2nc3ccc(NC(=O)c4cccc(Cl)c4)cc3s2)c(C)c1 the results were DT40 TDP1 CPT inconclusive, TGFb SMAD3 inh 18%, DT40 TDP1 no CPT inconclusive and HepG2 tox 0%.
O=C(CCS(=O)(=O)c1cc2c(cc1Cl)NC(=O)CO2)NCc1ccccc1Cl was read as TGFb SMAD3 inh 9% and HepG2 tox -16%.
Screening O=C(NS(=O)(=O)N1CCCC1)C1=C(N2CCCC2)COC1=O returned DT40 TDP1 CPT 14%, TGFb SMAD3 inh 0%, S-ASM inh 2%, DT40 TDP1 no CPT 11%, IL1B secr inh 24 and HepG2 tox 3%.
COc1ccc(S(=O)(=O)Cc2ccc(C(=O)NCc3ccco3)o2)cc1 was read as DT40 TDP1 CPT -14%, TGFb SMAD3 inh 2%, S-ASM inh -3%, DT40 TDP1 no CPT -7%, IL1B secr inh -22 and HepG2 tox -10%.
Screening COc1ccnc(Oc2cccc(C(F)(F)F)c2)c1C(=O)N/C=N/OCc1ccccc1F returned DT40 TDP1 CPT inconclusive, TGFb SMAD3 inh -23%, S-ASM inh -11%, DT40 TDP1 no CPT 21µM*, IL1B secr inh -59* and HepG2 tox -23%.
COc1ccc(C(C)C)cc1S(=O)(=O)n1cnc(C)c1 was read as DT40 TDP1 CPT 16µM*, TGFb SMAD3 inh inconclusive, S-ASM inh -2%, DT40 TDP1 no CPT 23µM*, IL1B secr inh 6 and HepG2 tox -4%.
`CC(NC(=O)C(NS(=O)(=O)c1cccc2nsnc12)C(C)C)c1ccccc1` (stereo not drawn) gave DT40 TDP1 CPT 7%, TGFb SMAD3 inh -1%, S-ASM inh 4%, DT40 TDP1 no CPT 1%, IL1B secr inh 5 and HepG2 tox -22%.
Screening Cc1ccc(C)c(CN2C(=O)c3ccccc3S(=O)(=O)c3ccc(C(=O)Nc4ccccc4C(F)(F)F)cc32)c1 returned TGFb SMAD3 inh -13% and HepG2 tox 2%.
For O=C1CC(c2ccc3c(c2)OCO3)c2cc3c(cc2N1)OCO3 (stereo not drawn) the results were DT40 TDP1 CPT -29%, TGFb SMAD3 inh 5%, S-ASM inh -1%, DT40 TDP1 no CPT inconclusive, IL1B secr inh -20 and HepG2 tox 3%.
For O=C(/C=C/[C@H]1O[C@@H](n2ccc(=O)[nH]c2=O)[C@H](O)[C@@H]1O)NCCN1CCCCC1 the results were DT40 TDP1 CPT 3%, TGFb SMAD3 inh 0%, DT40 TDP1 no CPT 1%, IL1B secr inh -11 and HepG2 tox 1%.
For CCOC(=O)N1CCN(C(=O)c2ccc3c(=O)n(CCC4=CCCCC4)c(=O)[nH]c3c2)CC1 the results were DT40 TDP1 CPT 16µM*, TGFb SMAD3 inh 0%, S-ASM inh 23%, DT40 TDP1 no CPT 18µM*, IL1B secr inh inconclusive and HepG2 tox -30%.
Screening Nc1nn(-c2ccccc2)c(N)c1N=Nc1ccccc1F returned DT40 TDP1 CPT 9.2µM*, TGFb SMAD3 inh -25%, S-ASM inh -13%, DT40 TDP1 no CPT 13µM*, IL1B secr inh -54* and HepG2 tox 5%.
For COc1ccccc1C(=O)N(CCC1CCCN1C)c1nc2ccccc2s1 (stereo not drawn) the results were DT40 TDP1 CPT -24%, TGFb SMAD3 inh inconclusive, S-ASM inh -4%, DT40 TDP1 no CPT inconclusive, IL1B secr inh -78* and HepG2 tox 5%.
Cn1c(SCC(=O)NC(C)(C)C)nnc1-c1ccc(C(C)(C)C)cc1 was read as DT40 TDP1 CPT inconclusive, TGFb SMAD3 inh -5%, S-ASM inh -2%, DT40 TDP1 no CPT 23µM*, IL1B secr inh 21 and HepG2 tox -20%.
Screening Cc1ccc(CCNC(=O)CCn2c(=O)c3cccn3c3ccc(F)cc32)cc1 returned DT40 TDP1 CPT inconclusive, TGFb SMAD3 inh inconclusive, S-ASM inh 0%, DT40 TDP1 no CPT 18µM*, IL1B secr inh -18 and HepG2 tox -28%.
O=C(Nc1sc2c(c1C(=O)NCc1ccccc1)CCCC2)c1cc(=O)c2ccccc2o1 was read as DT40 TDP1 CPT -1%, TGFb SMAD3 inh 3%, DT40 TDP1 no CPT inconclusive and HepG2 tox 9%.
Screening O=C(N/N=C/c1ccco1)c1cc(Br)ccc1OCc1ccccc1 returned DT40 TDP1 CPT 0%, TGFb SMAD3 inh -12%, S-ASM inh 8%, DT40 TDP1 no CPT -17%, IL1B secr inh 24 and HepG2 tox -27%.
`COc1ccc(Nc2nc(N)c([N+](=O)[O-])c(NCCO)n2)cc1` gave DT40 TDP1 CPT -2%, TGFb SMAD3 inh inconclusive, S-ASM inh -6%, DT40 TDP1 no CPT -24% and HepG2 tox -35%.
Screening Cc1ccc(SCCC(=O)OCC(=O)NCC2CCCCC2)cc1 returned DT40 TDP1 CPT -8%, TGFb SMAD3 inh -7%, S-ASM inh -9%, DT40 TDP1 no CPT inconclusive, IL1B secr inh 14 and HepG2 tox -21%.
`CCOC(=O)c1c(-c2ccc(OC)cc2)csc1NC(=O)CCN1CCOCC1` gave DT40 TDP1 CPT inconclusive, TGFb SMAD3 inh -3%, S-ASM inh -3%, DT40 TDP1 no CPT 18µM*, IL1B secr inh -10 and HepG2 tox -11%.
O=c1[nH]c(=S)[nH]c2c1C(C1CCCCC1)OC(C1CCCCC1)C2 (stereo not drawn) was read as DT40 TDP1 CPT inconclusive, DT40 TDP1 no CPT inconclusive and IL1B secr inh 0.
Screening Cc1cc2c(c(-c3nc4ccccc4s3)c1)OC(CNC(=O)c1occc1C)C2 (stereo not drawn) returned DT40 TDP1 CPT 19%[9.04 µM] and DT40 TDP1 no CPT inconclusive.
For Cc1ccc(C2Nc3ccc4ccccc4c3C3=C2C(=O)CC(C)(C)C3)o1 (stereo not drawn) the results were DT40 TDP1 CPT inconclusive, TGFb SMAD3 inh 3%, S-ASM inh inactive, DT40 TDP1 no CPT inconclusive, IL1B secr inh -52* and HepG2 tox -15%.
Screening Cc1ccc(NC(=O)CSc2nc3ccc(NC(=O)CCc4ccccc4)cc3s2)cc1 returned DT40 TDP1 CPT inconclusive, TGFb SMAD3 inh -4%, DT40 TDP1 no CPT inconclusive and HepG2 tox 1%.
